Measured values taken from PubChem BioAssay AID2685 (National Center for Advancing Translational Sciences (NCATS), 2010).
The whole screen tested about 320,000 compounds, of which about 2,100 (0.66%) were called active. About 53% were inconclusive and are not listed. Calls come from the whole dose curve; as a rule, active = well fitted inhibition curve with a large enough effect in the signal ratio, with a control signal flat (not every such curve was filed as active); inconclusive = small, poorly fitted or top-dose-only effect, or effect the other way, or a change in a side signal; inactive = flat fitted curve, though single readings scatter; the % refers to the signal ratio. What follows is part of a selection rich in actives, with near analogues and random picks from the rest.

Experiment: qHTS Assay for Lipid Storage Modulators in Drosophila S3 Cells;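 for cell number change: cells counted by Cell Tracker Red CMTPX staining in the red channel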; for lipid storage change, negative = inhibition: % is set by controls: 0 for no effect and ±100 for the full control effect
Settings: BODIPY lipid droplet fluorescence, 18-24 h, cells fed with added oleic acid; cell number change: measured here: cell count max response; series mostly up to 46.1 µM; lipid storage change, negative = inhibition: at the top concentration
Excerpt: NIH Molecular Libraries Probe Production Centers Network [MLPCN] NIH Chemical Genomics Center [NCGC] MLPCN Grant: 1 R03 MH085686-01 Assay Submitter (PI): Beller, Mathias; Max-Planck-Institut fur Biophysikalische Chemie NCGC Assay Overview: Storing lipids as a reservoir for energy or the anabolism of elementary metabolites is a common feature of probably all cells and is conserved from bacteria to humans. The universal cellular lipid storage organelle is the so-called lipid storage droplet (LD). Although ubiquitous, LDs share a simple structure composed of a hydrophobic core that harbors the storage lipids, which is shielded by a droplet-specific phospholipid monolayer to which proteins are attached. The current model of LD biogenesis involves an incorporation of the lipid core into the membrane leaflets of the endoplasmic reticulum (ER) followed by a subsequent budding-like maturation of a LD, which ultimately pinches off. Once released, LD volume can increase by localized lipogenesis or fusion of existing droplet. Storage lipids are re-mobilized enzymatically by lipase activity. Lipase regulation in the adipocyte is heavily studied and involves multiple components including catecholamine signaling, the LD-associated proteins Perilipin and comparative gene identification (CGI-58) and at least two lipases named hormone sensitive lipase (HSL) and adipocyte triglyceride lipase (ATGL). LD regulation outside of the adipocyte is poorly understood and only few components are known. However, there is an urgent need to learn more about ectopic fat depots as mislocalized storage of lipids, for example in the liver or muscle, is an eminent health problem associated with insulin resistance or the metabolic syndrome. We developed a laser-scanning cytometer assay to enable 1,536-well screening and combined the results of the small molecules screen with an RNAi database based on lipid storage.
Triacsin C (Sigma-Aldrich T-4540), an inhibitor of long-chain fatty acyl CoA synthetase that blocks synthesis of triglycerides, was used as a positive control for lipid under-storage. A total of 23 nL of compound solution of different concentrations were transferred to the assay plates using a Kalypsys pin tool equipped with a 1,536-pin array containing 10-nL slotted pins (FP1S10, 0.457-mm diameter, 50.8 mm long; V&P Scientific). One microliter of oleic acid (400 uM) was added, and the plate was lidded with stainless steel rubber gasket lined lids containing pinholes. […] Fluorescence was detected by excitation of the fluorophores with a 488-nm laser on an Acumen Explorer (TTP Lab Tech). The total intensity in channel 2 (500-530 nm) reflected lipid droplet accumulation. Cells were detected using channel 3 (575-640 nm) with 5-um width and 100-um depth filters. The ratio of the number of objects in PMT channel 2 over the number of objects in PMT channel 3 was also calculated. Percent activity was computed relative to an internal control (100% inhibited lipid droplet deposition due to the presence of 20 uM Triacsin C), which was added to 32 wells/plate.
Potency is the fitted concentration of half-maximal effect.

| SMILES | lipid storage change, negative = inhibition | cell number change | outcome | Potency |
| --- | --- | --- | --- | --- |
| COc1ccc(CNC(=O)C2(c3ccc(Cl)cc3)CC2)cc1 | – | 15.2% | inactive | – |
| CSCCNC(=O)Nc1c(-c2c(Cl)cccc2Cl)noc1C | 2.52% (inactive) | – | – | – |
| CC(C)C(NC(=O)c1ccccc1)C(=O)OCn1nnc2ccccc2c1=O (stereo not drawn) | – | -15.7% | – | 16.4 µM (active) |
| COC(=O)Cn1nc(-c2ccc(C)cc2)c2ccccc2c1=O | 3.29% (inactive) | 9.56% | – | – |
| O=C1/C(=N\S(=O)(=O)c2cccs2)C([n+]2cccc(Cc3ccccc3)c2)=C([O-])c2ccccc21 | – | -9.11% | – | 20.6 µM (active) |
| Cc1ccc(OCC(=O)OCC(=O)Nc2sccc2C(N)=O)cc1C | 4.32% (inactive) | -3.96% | – | – |
| O=C(NCCc1ccccc1)C1CCCN(C(=O)Nc2ccc(F)cc2)C1 (stereo not drawn) | – | 16.8% | inactive | – |
| Cc1ccc(S(=O)(=O)N(CC(=O)O)Cc2ccco2)cc1 | -18.7% (inactive) | 0.734% | – | – |
| Cc1[nH]n(-c2ccccc2)c(=O)c1C(=O)c1ccc(Cl)cc1 | -5.87% (inactive) | -16% | – | – |
| Cc1cc(C)nc(NC(C)(C)C(=O)O)n1 | -23.2% (inactive) | 0.119% | – | – |
| COc1ccc(C(=O)OCc2cc(C)ccc2C)cc1S(=O)(=O)N1CCCC1 | – | -10.2% | – | 0.082 µM (active) |
| CN(C)CCCN(Cc1cc2cc3c(cc2[nH]c1=O)OCCO3)C(=O)NC1CCCCC1 | -6.26% (inactive) | 0.0235% | – | – |
| CC1(c2ccc(OCC#N)cc2)C=C(c2ccc(OCC#N)cc2)n2nc(C(F)(F)F)nc2N1 (stereo not drawn) | -10.8% (inactive) | -2.27% | – | – |
| COc1ccc(NC(=O)CC2C(=O)NC3CCCCC3N2C(=O)c2ccc(F)cc2)cc1 (stereo not drawn) | – | 6.58% | inactive | – |
| CN(C)C(CNC(=O)c1ccc(S(=O)(=O)Nc2ccccc2)cc1)c1ccco1 (stereo not drawn) | 13% (inactive) | 14.1% | – | – |
| CCOC(=O)C1CCN(C(=O)CCNC(=O)Cn2ccc3ccccc3c2=O)CC1 | – | 0.532% | inactive | – |
| CCNC(=S)N1CCc2cc(OC)c(OC)cc2C1COc1ccc(OC)cc1 (stereo not drawn) | 6.83% (inactive) | -7.02% | – | – |
| O=C(C/C=N/OCc1ccc(Cl)cc1Cl)c1ccc(Cl)cc1 | -12% (inactive) | 4.16% | – | – |
| CCOC(=O)/C(C#N)=C/N1CCOCC1 | -5.47% (inactive) | -2.81% | – | – |
| CCCCC[C@H](O)/C=C/[C@H]1C=CC(=O)[C@@H]1C/C=C\CCCC(=O)O | -2.66% (inactive) | 10.2% | – | – |
| CCCCCN(C(=O)CN1CCC(Cc2ccccc2)CC1)c1c(N)n(CCCC)c(=O)[nH]c1=O | 11.8% (inactive) | 27.6% | – | – |
| O=C(/C=C/N1CCN(Cc2ccccc2)CC1)C(F)(F)F | -0.119% [at 9.22 µM] (inactive) | 4.65% | – | – |
| Nc1cc(OC(=O)c2c(F)cccc2Cl)nn1S(=O)(=O)c1ccccc1 | – | -4.17% | – | 0.517 µM (active) |
| COC(=O)C1=C(C)N(C)C(=O)NC1c1ccccc1 (stereo not drawn) | – | -9.2% | – | 29.1 µM (active) |

| SMILES | lipid storage change, negative = inhibition | cell number change | outcome | Potency |
| --- | --- | --- | --- | --- |
| Nc1c(C(=O)c2cccs2)sc2nsc(SCCN3CCCCC3)c12 | – | 11.5% | – | 13 µM (active) |
| COc1ccc(/C(C)=C2\SC(=S)N(CCC(=O)O)C2=O)cc1 | – | 7.05% | – | 16.4 µM (active) |
| COc1ccccc1CCC(=O)Nc1cccc(S(=O)(=O)N2CCOCC2)c1 | 16.2% (inactive) | 12.7% | – | – |
| Cc1ccc(Nc2nc(C(=O)N3CCC(C(=O)NCCN4CCOCC4)CC3)cs2)cc1 | – | – | inactive | – |
| COc1ccc(N2CCCn3c2nc2c3c(=O)n(CCN3CCOCC3)c(=O)n2C)cc1 | – | -8.81% | inactive | – |
| CCOC(=O)N1CCN(CC(=O)N2c3ccccc3Sc3ccccc32)CC1 | – | -12.6% | inactive | – |
| COc1cccc(NC(=S)N2CCN(C(c3ccccc3)c3ccccc3)CC2)c1 | – | – | inactive | – |
| CCCCN1C(=O)/C(=C/C=C2/CC(C)(C)CN2C)SC1=S | – | 0.528% | – | 9.2 µM (active) |
| COc1ccc(-c2csc3ncnc(N4CCN(S(=O)(=O)c5ccc(Cl)s5)CC4)c23)cc1 | 18.9% (inactive) | – | – | – |
| COc1ccc2c(c1)cc(C(=O)N[C@@H](Cc1ccccc1)C(=O)O)n2C | – | – | inactive | – |
| O=C(CCNS(=O)(=O)c1ccccc1C(F)(F)F)N1CCN(C(c2ccccc2)c2ccccc2)CC1 | 23.5% (inactive) | 9.11% | – | – |
| CC1(C)CC(=O)C=C(Nc2ccc(S(N)(=O)=O)cc2)C1 | 0.606% (inactive) | 5.75% | – | – |
| N#CCCN1CCN(S(=O)(=O)c2ccc(S(=O)(=O)NC3CC3)cc2)CC1 | 23.6% (inactive) | 17.2% | – | – |
| CCOC(=O)N1CCN(C(=O)CSc2nc(=O)n3cc(C)ccc3n2)CC1 | – | – | inactive | – |
| COc1ccccc1CNCc1cc(OC)c(OC)cc1OC | – | -2.42% | inactive | – |
| O=C(O)c1cccc(Nc2c([N+](=O)[O-])c(=O)oc3ccccc23)c1 | 8.97% (inactive) | 3.37% | – | – |
| Cc1cccc(C)c1N(CC(=O)NCc1ccccc1)C(=O)c1csnn1 | – | -7.94% | inactive | – |
| CC(=O)OCC(=O)[C@@]1(O)CC[C@H]2[C@@H]3CCC4=CC(=O)CC[C@]4(C)[C@H]3C(=O)C[C@@]21C | -19.1% (inactive) | 11.1% | – | – |
| O=C1NC2c3ccccc3CC2O1 (stereo not drawn) | – | 17.5% | inactive | – |
| Cn1cnnc1SCCNS(=O)(=O)c1cccc([N+](=O)[O-])c1 | 20.2% (inactive) | 3.23% | – | – |
| COC(=O)C1=C(C)N(Cc2ccccc2)C(=NCc2cccc(Cl)c2)N[C@H]1c1cccc(F)c1 | – | -27.7% | – | 20.6 µM (active) |
| COc1ccc(NC2CC(=O)N(c3cccc(C)c3)C2=O)cc1 (stereo not drawn) | 11.1% (inactive) | -0.809% | – | – |
| COc1cc(NC(=O)CNc2ccc(Cl)c(S(=O)(=O)N3CCOCC3)c2)cc(OC)c1 | -3.31% (inactive) | -14.4% | – | – |
